Lassa entry inh – inhibitors of Lassa virus binding or cell entry; Lassa virus pseudotype entry inhibition, cell reporter; 300,000 compounds, 1.2% hits; Potency, µM (series often up to 37.9 µM), inactives show at the top dose activity change, negative = inhibition, most hits filed as inhibitors; calls by dose curve; tested in HEK293 cells; further: potency means the concentration at half of the fitted maximal effect; nearly all actives have a fitted effect of over 50% in size
Marburg entry inh – inhibitors of Marburg virus binding or cell entry; Marburg virus pseudotyped entry inhibition, cell reporter; Potency, µM (titrated, usually from 37.8 µM), for inactives: at the highest dose activity change, negative = inhibition, actives largely listed as inhibitors; 300,000 compounds, 1.8% hits; calls by dose curve; tested in HEK293 cells; further: potency means the concentration at half of the fitted maximal effect
FMDV inh – blocks foot and mouth disease virus; FMDV antiviral cell-based qHTS; Potency, µM (titrated, usually from 57.9 µM), inactives show top-dose activity change, negative = inhibition, usual class: inhibitors; 410,000 compounds, 1.2% hits; calls by dose curve; tested in HEK293T cells; further: read-out not given here; potency means the concentration at half of the fitted maximal effect; nearly all actives have a fitted effect of over 45% in size
HCMV antiviral – inhibitors of human cytomegalovirus | HFF cells, HCMV-luciferase reporter, 72 h; stronger effect = lower value | 410,000 compounds, 4.5% hits | activity change, negative = inhibition, % at 57.5 µM; in the data active means activity change below about -60%; inconclusive means no clear call, values can overlap the other calls; inactive means above about -39%
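HFF cells seeded 16 h at 37C, treated with compounds, infected with luciferase-reporter HCMV at MOI 1 PFU/cell; luciferase read at 72 h post infection, normalized to buffer-only and Salinomycin controls.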
* = called active by the depositor; ? = inconclusive; · = not tested or not shown; + = active, no number; ! = not active in a repeat; [ ] = dose if it differs, or a comment. A selection: hits, their analogues and other compounds. The true share with any hit is near 6.2%. On the % scale 0 is the no-effect control and ±100 the full control effect.

SMILES	Lassa entry inh	Marburg entry inh	FMDV inh	HCMV antiviral
O=C(Nc1ccccc1C(=O)NCC1CC1)c1cccs1	·	·	·	1
Cc1nc2ccccc2c(=O)n1-c1cc([N+](=O)[O-])cc([N+](=O)[O-])c1	·	·	-12%	-30
Cc1ccc(/C=N/n2c(COc3ccccc3)n[nH]c2=S)cc1	·	·	-10%	-36
Cc1ccc(-n2ncc(C(=O)Nc3ccc(Cl)cc3)c2C2CCNCC2)cc1C	?	?	-23%	-70*
COc1ccc(-c2csc(=Nc3ccccc3)n2CCO)cc1	-9%	?	25µM*	-62*
CC(=O)COC(=O)c1ccc2noc(-c3ccccc3)c2c1	-2%	?	-2%	-68*
NC[C@H](O)C1CCCCCCC1	·	-36%	·	·
OC(CN1CCN(Cc2ccc3c(c2)OCO3)CC1)c1c[nH]c2ccccc12 (stereo not given)	?	-28%	0%	-88*
Fc1ccc(C2CC(c3cccs3)=NN2c2ccccc2)cc1 (stereo not given)	?	?	?	-21
O=c1[nH]nc(SCCS(=O)(=O)c2ccc(F)cc2)n1-c1ccccc1	-24%	-25%	?	-79*
COc1ccc(NC(=O)N2C[C@H]3[C@@H](c4ccccc42)[C@@H](CO)N3C(=O)C2CC2)cc1	·	·	·	12
Cn1cccc1C(=O)N1CCC2(CC1)CCN(C(c1ccccc1)c1ccccc1)CC2	·	·	-19%	·
O=C(O)C1CC=CCC1C(=O)Nc1ccc(S(=O)(=O)N2CCCc3ccccc32)cc1 (stereo not given)	3.3µM*	2.1µM*	-10%	-76*
COC(=O)CCN1CCSCCS1(=O)=O	·	·	·	-11
O=C(Nc1cccc(Cl)c1)Nc1csc([N+](=O)[O-])c1	?	?	?	-97*
Cc1ccc(C(=O)Nc2ccc(F)c(S(=O)(=O)N3CCOCC3)c2)s1	·	·	?	-3
CCOc1ccc(NC(=O)CSC2=Nc3ccccc3C3=NC(CC(=O)NCc4ccc5c(c4)OCO5)C(=O)N23)cc1 (stereo not given)	-18%[46.1 µM]	·	0%	62
CCCCCCCNC1=CC(=O)CC(c2ccccc2)C1 (stereo not given)	?	?	-20%	-88*
O=C(CSc1ccc(Cl)cc1)Nc1ccccc1N1CCN(C(=O)c2ccccc2)CC1	16µM*	?	13µM*	-21
OC(CN1CCOCC1)Cn1cnc2ccccc21 (stereo not given)	8%[46.1 µM]	?	-5%	39
O=C(Cn1cnc2c(cnn2-c2ccccc2)c1=O)N1CCCc2ccccc21	?	7.3µM*	?	?
Cc1noc(C)c1S(=O)(=O)N(CC(=O)Nc1ccc(C(F)(F)F)cc1)c1ccc(C(C)C)cc1	10%[46.1 µM]	?	?	-8
COc1ccccc1C(=O)Nc1c(C)cc(Br)cc1C	·	·	-2%	-61*
CC(=O)n1cc(-c2ccncc2)c2ccccc21	·	·	-21%	-94*
COc1ccccc1NC(=O)CN1CCN(CC(=O)Nc2ccc(Cl)c(C(F)(F)F)c2)CC1	?	?	?	0
SMILES	Lassa entry inh	Marburg entry inh	FMDV inh	HCMV antiviral
CCOc1ccc(C(=O)Nc2nc3ccccc3[nH]2)cc1OCC	·	11µM*	?	-63*
Cc1ccc(C)c(N2CCN(C(=O)C3CCN(Cc4nc(-c5cccc(Cl)c5)oc4C)CC3)CC2)c1	-2%[46.1 µM]	?	20µM*	13
CCOc1ccc(S(=O)(=O)N(C(C)=O)c2ccc3oc(C)c(C(=O)OC)c3c2)cc1	?	?	?	-62*
Cc1nnn(C23C[C@@H]4C[C@@H](CC(C(=O)N5CCN(c6ccccc6)CC5)(C4)C2)C3)n1	·	·	?	-87*
COc1ccccc1/C=C1\SC(=O)N(CCC(=O)N2CCCCC2CCO)C1=O (stereo not given)	·	·	-15%	-23
O=[N+]([O-])c1ccc(/C=N/Nc2cc(Cl)nc(-c3ccccc3)n2)cc1	-13%	-13%	-24%	-28
O=C(Nc1ccccc1)N1CCC2(CC1)CCN(C(=O)c1ccncc1)CC2	·	·	-2%	·
CCn1nc(C)c(/C=C/C(=O)Nc2ccc(C)cc2C)c1C	?	0%	-26%	-73*
Cc1cccc(COC[C@H](Cc2ccccc2)N2CCN(C(=O)c3cccc(Cl)c3)CCC2=O)c1	·	·	-17%	5
CN1CCCN(C(=O)/C=C/c2ccc(Cl)cc2Cl)CC1	·	·	-3%	-62*
Cc1cc(C)c2nc(-c3ccccn3)cc(C(=O)NCc3ccc(S(N)(=O)=O)cc3)c2c1	?	11µM*	-19%	-18
Cc1ccc(CCNC(=O)c2cc3c(s2)-c2c(C)cccc2OC3)cc1	·	8%[46.1 µM]	-12%	-86*
COc1ccc(/C=C/CN2CCCC(CCC(=O)NCc3ccc(F)c(F)c3)C2)cc1 (stereo not given)	0%	7.9µM*	-28%	-21
Oc1ccc(/C=N/Nc2ccc(C(F)(F)F)cn2)c(O)c1	·	·	·	-94*
Cc1nnsc1C(=O)N/N=C/c1ccc2ccccc2c1O	?	?	?	-100*
CCCc1cc(=O)oc2cc(OCC(=O)NCCCn3ccnc3)c(Cl)cc12	·	·	-10%	-63*
COc1ccc2cc(Br)ccc2c1CC(=O)N(C)C	·	-3%[46.1 µM]	-12%	-11
Cc1ccc(S(=O)(=O)Nc2cc3c(cc2Cl)n(C)c(=O)c(=O)n3C)cc1	6%[46.1 µM]	1%[46.1 µM]	18%	6
O=C(Nc1ccc2nc3n(c(=O)c2c1)CCCC3)c1cc([N+](=O)[O-])ccc1F	3.3µM*	7.1µM*	20µM*	·
CCC(C)n1cnc2c(c1=O)c1nc3ccccc3nc1n2Cc1ccc(OC)cc1 (stereo not given)	-17%	-26%	-28%	-75*
COc1cc(CNc2nc(C)c(-c3ccn(C4Cc5ccccc5C4)n3)s2)cc2c1OCO2	·	·	-15%	·
Cc1sc2ncnc(SCC(=O)N3CCC(c4noc5ccc(F)cc45)CC3)c2c1C	9%	30%	-10%	-1
Cc1cccc(N=Nc2c(N)n[nH]c2-c2ccc(Cl)cc2)c1	-7%	?	-8%	?
O=c1[nH]c(CN2CCN(c3ccc([N+](=O)[O-])cc3)CC2)nc2ccsc12	-2%	-28%	32µM*	13
O=C(NN=C1C[C@@H](O)[C@H](O)[C@H]2[C@@H]3C(=O)N(C[C@@H]4CCCO4)C(=O)[C@@H]3CC[C@H]12)OCc1ccccc1	2%[14.3 µM]	?	·	·
CCN(CC)CCOC(=O)c1ccc(NC(=O)Cn2ncc3c([nH]c4ccc(C)cc43)c2=O)cc1	?	·	-22%	-6
C=CC[C@@H]1C=C[C@@H](Oc2ccc(OC)cc2)[C@H](COC(=O)c2ccc(Br)cc2)O1	·	-4%[14.2 µM]	·	·
Cc1ccc(C)n1C1C(=O)N(C)c2ccc(F)cc21 (stereo not given)	·	·	·	26
C#CCN(C[C@@H]1[C@@H](OC(=O)NCc2ccc(OC)c(OC)c2)[C@@H](OC(=O)NCc2ccc(OC)c(OC)c2)Cn2c(=O)ccc(=O)n21)S(=O)(=O)c1ccc(C)cc1	·	·	?	-107*
CCOc1ccc(C(=O)CCC(=O)Nc2cccc(S(=O)(=O)N3CCCCC3)c2)cc1	10µM*	?	0%	-13

Bioassay records as filed in PubChem.
